Reference: PubChem BioAssay (NCI)
Compounds without any hit were thinned out: in the full panel of roughly 83,000, 20% have a hit.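 Step 1: grow cells in 96-well plates. Step 2: add test compound at a single concentration. Step 3: incubate 48 h. Step 4: record percent growth.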 Activity calls are given as the source filed them. How the source made its calls: active means growth percent below 10; inactive means the rest.

Key:
Experiment in all cases: NCI-60 one-dose screen, 48 h (100 = growth as untreated, 0 = no growth, -100 = all killed)
Conditions in all cases: 10 µM unless noted
NCI-H23 lung = test system: NCI-H23 lung
NCI-H322M lung = test system: NCI-H322M lung
HOP-92 NSCLC = test system: HOP-92 NSCLC
NCI-H522 lung = test system: NCI-H522 lung
A549/ATCC NSCLC = test system: A549/ATCC NSCLC
786-0 renal = test system: 786-0 renal
DU-145 prostate = test system: DU-145 prostate
K-562 leukemia = test system: K-562 leukemia
MALME-3M melanoma = test system: MALME-3M melanoma
MDA-MB-231 breast = test system: MDA-MB-231 breast
RXF 393 renal = test system: RXF 393 renal
SF-268 CNS = test system: SF-268 CNS
SF-295 CNS = test system: SF-295 CNS
SF-539 CNS = test system: SF-539 CNS
UACC-257 melanoma = test system: UACC-257 melanoma
M14 melanoma = test system: M14 melanoma
HCT-15 colon = test system: HCT-15 colon
NCI-H460 lung = test system: NCI-H460 lung
COLO 205 colon = test system: COLO 205 colon

Measured: growth

COc1ccc(C2=C(c3cccc(OC)c3)C(=O)c3ccc(C)nc3C2=O)cc1
inactive: NCI-H23 lung 37.5% | NCI-H322M lung 76.4% | HOP-92 NSCLC 80% | NCI-H522 lung 40.9% | A549/ATCC NSCLC 40.8% | 786-0 renal 67.8% | DU-145 prostate 54.3% | K-562 leukemia 19.9% | MALME-3M melanoma 52.4% | MDA-MB-231 breast 29.4% | RXF 393 renal 33.3% | SF-268 CNS 48% | SF-295 CNS 56.2% | SF-539 CNS 43% | UACC-257 melanoma 67.8% | M14 melanoma 42% | HCT-15 colon 18.6%

COc1ccc(-c2nnc(COc3ccc(C(=O)/C=C/c4ccco4)cc3)o2)cc1
active: SF-295 CNS -2.9%
inactive: NCI-H23 lung 92.1% | NCI-H322M lung 86.6% | NCI-H460 lung 78.5% | HOP-92 NSCLC 88.4% | NCI-H522 lung 91.8% | A549/ATCC NSCLC 87% | 786-0 renal 50.9% | COLO 205 colon 44.7% | DU-145 prostate 61.6% | K-562 leukemia 15.3% | MALME-3M melanoma 125% | MDA-MB-231 breast 90% | RXF 393 renal 65% | SF-268 CNS 58.1% | SF-539 CNS 55.9% | UACC-257 melanoma 105% | M14 melanoma 98.8% | HCT-15 colon 68.3%

Nc1nc(Nc2cccc(F)c2)nc2ccccc12
inactive: NCI-H23 lung 38.7% | NCI-H322M lung 47.2% | NCI-H460 lung 31.6% | NCI-H522 lung 51.5% | A549/ATCC NSCLC 46.3% | 786-0 renal 46.5% | DU-145 prostate 67.9% | MALME-3M melanoma 57.2% | MDA-MB-231 breast 43.7% | RXF 393 renal 42% | SF-268 CNS 77.3% | SF-539 CNS 54.3% | UACC-257 melanoma 12% | M14 melanoma 22.9% | HCT-15 colon 33.4%
active: HOP-92 NSCLC -2.46% | COLO 205 colon -54.1% | K-562 leukemia 6.62%

COc1ccc(-c2c(-c3ccc(OC)c(O)c3)cnc3ncnn23)cc1
inactive: NCI-H23 lung 99.9% | NCI-H322M lung 106% | NCI-H460 lung 108% | HOP-92 NSCLC 95.1% | NCI-H522 lung 96% | A549/ATCC NSCLC 100% | 786-0 renal 103% | COLO 205 colon 126% | DU-145 prostate 105% | MALME-3M melanoma 111% | MDA-MB-231 breast 102% | SF-268 CNS 101% | SF-295 CNS 102% | SF-539 CNS 98.6% | UACC-257 melanoma 105% | M14 melanoma 106% | HCT-15 colon 100%

Cc1cc2c(c(C)c1Cl)C(=O)/C(=C/c1cccc([N+](=O)[O-])c1)O2
inactive: NCI-H23 lung 90.3% | NCI-H322M lung 98.7% | NCI-H460 lung 101% | HOP-92 NSCLC 114% | NCI-H522 lung 80.6% | A549/ATCC NSCLC 89.6% | 786-0 renal 101% | COLO 205 colon 123% | DU-145 prostate 104% | K-562 leukemia 99.9% | MALME-3M melanoma 97.1% | MDA-MB-231 breast 92.7% | RXF 393 renal 107% | SF-268 CNS 100% | SF-295 CNS 95.1% | SF-539 CNS 95% | UACC-257 melanoma 88.2% | M14 melanoma 98.9% | HCT-15 colon 99.7%

Cc1cccc(NC(=O)c2sc3nc4c(cc3c2N)CCCC4)c1C
active: NCI-H460 lung 6.76% | COLO 205 colon -38% | SF-295 CNS 6.95% | SF-539 CNS -12.2% | M14 melanoma 4.97%
inactive: NCI-H23 lung 30.2% | NCI-H322M lung 42.4% | HOP-92 NSCLC 49.6% | A549/ATCC NSCLC 26.3% | 786-0 renal 34% | DU-145 prostate 19.6% | MALME-3M melanoma 45.7% | MDA-MB-231 breast 38.6% | SF-268 CNS 34.9% | UACC-257 melanoma 66.3% | HCT-15 colon 16.2%

NC1C(N)C(N)C1N (configuration not stated)
inactive: NCI-H23 lung 102% | NCI-H322M lung 99.7% | NCI-H460 lung 113% | HOP-92 NSCLC 79.6% | NCI-H522 lung 91.5% | A549/ATCC NSCLC 99.8% | 786-0 renal 105% | COLO 205 colon 107% | DU-145 prostate 134% | K-562 leukemia 99.5% | MALME-3M melanoma 114% | MDA-MB-231 breast 94.2% | RXF 393 renal 125% | SF-268 CNS 109% | SF-295 CNS 126% | SF-539 CNS 100% | UACC-257 melanoma 101% | M14 melanoma 101% | HCT-15 colon 109%

O=Cc1cc2ccccc2nc1Nc1nccs1
inactive: NCI-H23 lung 52.4% | NCI-H322M lung 91.8% | NCI-H460 lung 61.8% | HOP-92 NSCLC 81% | A549/ATCC NSCLC 96.9% | 786-0 renal 69% | COLO 205 colon 69.7% | DU-145 prostate 80.3% | K-562 leukemia 109% | MALME-3M melanoma 73.1% | MDA-MB-231 breast 68.6% | RXF 393 renal 53.2% | SF-268 CNS 54.8% | SF-295 CNS 92.9% | SF-539 CNS 87.3% | UACC-257 melanoma 102% | M14 melanoma 101% | HCT-15 colon 46.4%

O=c1c(-c2nc3ccccc3[nH]2)cc2ccccc2n1Cc1cn(Cc2ccc(F)cc2)nn1
active: NCI-H460 lung -10.7% | 786-0 renal -23.2% | DU-145 prostate -23.5% | MDA-MB-231 breast 4.33% | RXF 393 renal -25.5% | SF-295 CNS 1.67% | SF-539 CNS -55.9% | M14 melanoma -20.7%
inactive: NCI-H23 lung 23.5% | NCI-H322M lung 19.4% | HOP-92 NSCLC 34.9% | NCI-H522 lung 19.5% | A549/ATCC NSCLC 11.4% | COLO 205 colon 18.2% | K-562 leukemia 17.7% | MALME-3M melanoma 12.8% | SF-268 CNS 29.4% | UACC-257 melanoma 49.9% | HCT-15 colon 16.9%
